# Assay outcomes (PubChem)
# Hits are enriched below; roughly 19% of the tested compounds scored in any of these assays.
# HT1080 IDH1KD tx: qHTS for induction of synthetic lethality in tumor cells producing 2HG: qHTS for the HT-1080-IDH1KD cell line. HT-1080 IDH1 knockdown viability, ATP luminescence, 48 h. Potency, µM (doses to about 46.1 µM), for inactives: at the top dose activity, negative = toxicity, actives largely listed as cytotoxic. actives 2% (n = 360,000);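 note: potency is the fitted concentration of half-maximal effect; 0% = DMSO wells and -100% = cell-free medium wells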
#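 Assay cells: HT-1080 with IDH1 knockdown, 750 per well, RPMI/5% FBS. Exposure: 48 h at 37 °C following 2 h pre-incubation. Read: CellTiter-Glo luminescence; fitted concentration-response, curve class assigned.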
# TDP1 cell CPT: qHTS for Inhibitors of human tyrosyl-DNA phosphodiesterase 1 (TDP1): qHTS in cells in presence of CPT; actives 12% (n = 420,000); chicken DT40 Tdp1-/-;hTDP1 cells + 20 nM CPT, ATP luminescence, 48 h; Potency, µM (titrated, usually from 46.2 µM), without a hit: at the highest dose activity change, negative = growth inhibition, hits mostly inhibitors; note: potency is the fitted concentration of half-maximal effect; nearly all actives have a fitted effect of over 55% in size
#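 Chicken DT40 Tdp1-/- cells stably complemented with human TDP1 were seeded at 400 cells/well in medium containing 20 nM camptothecin, exposed to pin-transferred compounds, and grown at 37 °C for at least 48 hr. Viability was read as ATP luminescence.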
# DT40 TDP1 no CPT: qHTS for Inhibitors of human tyrosyl-DNA phosphodiesterase 1 (TDP1): qHTS in cells in absence of CPT; DT40 Tdp1-/- hTDP1 cells, no CPT, ATP luminescence, 48 h; Potency, µM (doses to about 46.2 µM), for the others: at the highest dose activity change, negative = growth inhibition, most hits filed as inhibitors; actives 15% (n = 420,000); note: potency is the fitted concentration of half-maximal effect; nearly all actives have a fitted effect of over 55% in size
#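 Stably hTDP1-transfected Tdp1-null chicken DT40 cells were treated with library compounds minus camptothecin and grown for at least 48 hr at 37 °C, after which cellular ATP was quantified by luminescence.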
# IL1B secr inh: qHTS for Inhibitors of Inflammasome Signaling: IL-1-beta AlphaLISA Primary Screen. THP-1 LPS/ATP IL-1B secretion, AlphaLISA, 16 h; stronger effect = lower value. activity change, % at 57.5 µM. actives 4.7% (n = 360,000). AID 743279, 2014; in the data active = activity change below about -50%; inconclusive = mostly about -30% to -49%
#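 Secreted IL-1B measured by AlphaLISA bead assay after 16 h compound exposure of THP-1 cells; compounds (final up to 57.5 uM) added 1 h before LPS (250 ng/mL) and ATP (1.25 mM) stimulation; lower signal means less secretion.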
# HT1080-NT tox: qHTS for induction of synthetic lethality in tumor cells producing 2HG: qHTS for the HT-1080-NT fibrosarcoma cell line; HT-1080-NT fibrosarcoma viability, CellTiter-Glo ATP luminescence, 48 h; Potency, µM (series often up to 46.1 µM), inactives show at the top dose activity, negative = less viability, hits mostly cytotoxic; actives 1.6% (n = 360,000); AID 686970, 2013;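 note: NT is the 2HG producing partner of a matched IDH1 knockdown line; potency is the fitted concentration of half-maximal effect; 0% = DMSO-treated cells and -100% = media-only wells without cells; nearly all actives have a fitted effect of over 55% in size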
#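 Toxicity toward the 2HG-producing NT line was scored as %Activity, normalised to DMSO and no-cell wells, from CellTiter-Glo luminescence after 48 hours' treatment.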
# Active calls of the source: *; ? = inconclusive; . = not tested or not shown; ! = not active in a repeat. Unless noted, calls come from the whole dose curve; as a rule, active = well fitted curve in the direction sought with a large enough effect; inconclusive = small, poorly fitted or top-dose-only effect, or another doubt; inactive = no such curve, though single readings can be large; an effect the other way counts as inactive or inconclusive. Unless noted, % is set by controls: 0 for no effect and ±100 for the full control effect.
SMILES,HT1080 IDH1KD tx,TDP1 cell CPT,DT40 TDP1 no CPT,IL1B secr inh,HT1080-NT tox
CC(C)c1ccc(NC(=O)CSc2nc(=O)[nH]c3c2CCCC3)cc1,-10%,?,21µM*,12,-7%
CC(C)(C)N=Cc1c(O)ccc2oc3c(c12)CCCC3,0%,-12%,-1%,42,?
Cc1cc(NC(=O)c2ccc3c(c2)OCO3)ccc1NC(=O)c1ccco1,18µM*,?,?,.,?
COc1ccccc1C(=O)NS(=O)(=O)c1ccc(C)cc1,-2%,4%,1%,6,1%
c1ccc(CNc2ncnc3c2cnn3Cc2ccccc2)cc1,7.9µM*,13µM*,13µM*,-17,7.9µM*
c1ccc(CNc2nc(-c3ccccn3)nc3ccccc23)cc1,?,3.7µM*,3.7µM*,-71*,?
Cc1ccc(CN(C(=O)c2ccc(Cl)c([N+](=O)[O-])c2)C2CCS(=O)(=O)C2)o1 (centres undefined),-24%,3%,5%,-95*,-29%
Cc1cc(C2N=C(N)Nc3nc4ccccc4n32)c(C)n1-c1ccccc1Cl (centres undefined),?,21µM*,?,-56*,?
Nc1ncnc2c1ncn2C1OC(CO)C(O)C1O (centres undefined),21%,1.3µM*!,0.92µM*!,-15,19%
COCCCNC(=O)/C(C#N)=C/c1ccc(OCC(=O)O)c(OC)c1,?,-2%,-11%,-3,12%
N#Cc1ccccc1NS(=O)(=O)c1ccc(N2CCCCS2(=O)=O)cc1,.,-5%,-4%,.,.
CCOC(=O)c1c(C)[nH]c(C)c1S(=O)(=O)NCC(=O)N1CCN(c2ccccc2OC)CC1,.,?,-19%,.,.
O[C@@H](CNC[C@H](O)[C@H]1CCc2cc(F)ccc2O1)[C@@H]1CCc2cc(F)ccc2O1,.,6.7µM*,4.2µM*,.,.
CCOC(=O)C(Cc1c[nH]c2cc([N+](=O)[O-])ccc12)(NC(C)=O)C(=O)OCC,-8%,-26%,-20%,4,3%
CC(C)C[C@@H](CN)NC(=O)c1nc[nH]c1C(=O)N[C@@H](C)C(=O)CNC[C@H](C)NC(=O)c1nc[nH]c1C(=O)N[C@@H](Cc1ccccc1)C(=O)O,-2%,-8%,3%,2,4%
Cc1ccc2oc(-c3ccc(NC(=O)c4cccnc4)cc3)nc2c1,-1%,?,21µM*,-9,-4%
N=C1C(c2nc3ccccc3c(=O)[nH]2)=C(O)CN1CCc1ccccc1,17%,2.6µM*,6.5µM*,-12,27%
CN(C)c1ccc(/C=C/c2ccc3ccccc3[n+]2[O-])cc1,.,20µM*,13µM*,.,.
Cc1cc(C(=O)N[C@H](c2ccccc2)[C@@]2(C)C[C@@H]2[C@@H](C)C(=O)Nc2ccc3ccccc3c2)n(C)n1,-16%,?,23µM*,0,-24%
COC(=O)[C@@H]1C[C@@]2(O)[C@@H](O)[C@@H](O)[C@@H](O)C[C@H]2N1CC(c1ccccc1)c1ccccc1,9%,-10%,-7%,18,0%
CCS(=O)(=O)Nc1ccc(C2=NN(S(C)(=O)=O)C(c3cccs3)C2)cc1 (centres undefined),-13%,-3%,-22%,9,-11%
CCc1ccc(CNC(=O)C(CC)n2nc(C)c3c(C)n(-c4ccccc4)nc3c2=O)cc1 (centres undefined),.,23µM*,16µM*,.,.
CC(C)C[C@H]1CN(CCCC[C@H]2CNC(=O)C(=O)N2CCC2CCCCC2)C(=O)C(=O)N1CC1CCCCC1,1%,16µM*,18µM*,-24,11%
C[C@]12c3[nH]c4cc(-c5ccco5)ccc4c3CCN1C(=O)[C@@H](CC(=O)NCc1cccc(C(F)(F)F)c1)C[C@@H]2C(=O)N1CCCCC1,?,?,26µM*,-60*,?
COc1ccc2c(c1)OC[C@H]1[C@@H]2N2C(=O)[C@@H](C)NC(=O)[C@@]2(C)[C@H]1c1ccccc1,1%,8%,-16%,17,4%
SMILES,HT1080 IDH1KD tx,TDP1 cell CPT,DT40 TDP1 no CPT,IL1B secr inh,HT1080-NT tox
O=C1CCC(C(=O)OCC(=O)Nc2ccc(Cl)cc2C(F)(F)F)=NN1,-9%,-11%,-3%,-10,?
COc1ccc2c(c1)[C@H]1[C@H](CO2)[C@H](c2ccccc2)[C@]2(C)C(=O)Nc3ccc(Br)cc3C(=O)N12,-10%,16µM*,?,?,0%
Cc1cccc(C)c1NC(=O)C(c1ccccc1)N1CCN(C)CC1 (centres undefined),24%,-1%,-24%,-13,5%
CCN(Cc1ccccc1)C(=O)COC(=O)c1cc(S(=O)(=O)Nc2ccccc2OC)ccc1O,4%,-27%,?,10,-7%
O=C(Nc1cc(C(F)(F)F)ccc1Cl)c1cnn(-c2ccccc2)c1-n1cccc1,.,23µM*,23µM*,.,.
NC(=O)CSc1nc2ccccc2c(=O)n1CCc1ccccc1,3%,-15%,?,17,9%
COc1ccc(NC(=O)C2(C)CCN2Cc2csc3ccccc23)cc1OC (centres undefined),?,15µM*,15µM*,-15,-23%
Cc1ccc(C(=O)NC(=S)N2CCN(c3cc(C)ccc3C)CC2)cc1,-16%,?,?,-5,-10%
CN(C)c1ccc(/C=N\NC(=O)c2cccc3cc[nH]c23)cc1,-25%,?,6.5µM*,-10,-4%
CCOc1ccc(CCNCc2c(C(=O)O)n(Cc3ccc(C)cc3)c3cc(OC)ccc23)cc1,.,?,18µM*,.,.
C=CCn1c(-c2cccn(Cc3ccc(Cl)cc3Cl)c2=O)n[nH]c1=S,?,-27%,-8%,8,?
COc1cc(OC)c(C(=O)Nc2ccncc2)cc1OC,10%,10%,9%,-60*,9%
COc1ccc(CCN2CC(=O)NC(=O)C2)cc1OC,-1%,2%,16%,-10,12%
N#Cc1c(NC(=O)CSc2nc3ccccc3s2)sc2c1CCCC2,-2%,?,?,8,-1%
Cc1ccccc1OCC(O)CN1CCN(CC(O)COc2ccccc2C)C(C)C1 (centres undefined),?,?,16µM*,-63*,26µM*
COCCCC1CCN(C(=O)c2cc(COc3cc(C)ccc3C)on2)CC1,-6%,?,?,12,-10%
CCOc1ccc(-c2noc(CCC(=O)NCC3CCCO3)n2)cc1OC (centres undefined),7%,4%,2%,8,9%
C[C@H](NC(=O)c1ccco1)C(=O)Nc1cccc([N+](=O)[O-])c1,4%,2%,1%,1,7%
Cc1nc(-c2ccc(C)c(S(=O)(=O)N3CCC(C(=O)Nc4ccc(Cl)cc4)CC3)c2)no1,.,16µM*,?,.,.
